# Compounds with a hit are over-represented: about 3.5% of the library has one in this group of screens.
# TEAD-YAP block = TEAD-YAP interaction inhibition; HEK-TIYL cells, TEAD-Gal4/YAP UAS-luciferase luminescence; inhibition, % at 9.12 µM; 1.4% of 640,000 active; AID 1259422; in the data active means inhibition above about 32%;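 further: 0% = median of test compound wells and 100% = reference inhibitor wells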
# MITF primary = human MITF inhibition, primary screen | O75030 | AlphaScreen MITF homodimerization, bead proximity signal | 0.91% of 650,000 active | inhibition, % at 2.6 µM; in the data active means inhibition above about 50%;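 further: 0% = vehicle wells with protein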
# GPR151 activ = activators of human GPR151 | Q8TDV0 | PathHunter beta-arrestin GPR151 cells, luminescence | activation, % at 11.2 µM | 1% of 650,000 active | AID 1508602; in the data active means activation above about 4.9%;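 further: 0% = median of compound wells and 100% = cells with positive control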
# FBW7 act = human FBW7 E3 ligase activation, primary screen. AlphaScreen FBW7–phospho-cyclin E peptide binding, activator screen. Q969H0. normalized activity (activation), % at 26.1 µM. 0.13% of 650,000 active. AID 1259310; in the data active means normalized activity above about 1.9%;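 further: purified mutant Fbw7 with reduced substrate affinity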
# GPR151 confirm = human GPR151 activation, confirmation screen; 6,700 tested, under 10 active; shares compounds with GPR151 activ; AID 1508609; GPR151 PathHunter beta-arrestin cells, luminescence, 90 min; % of EA-reagent control over plate median; activation, % at 11.2 µM;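 active means mean percent activation across replicates above the confirmation screen cutoff of 4.91%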
# GPR119 counter = GPR119 activation, counter-screen for GPR151 activators | shares compounds with GPR151 activ | GPR119 PathHunter beta-arrestin cells, luminescence, 90 min; 0 = compound-well median, 100 = enzyme-acceptor control | activation, % at 11.2 µM | 0.3% of 6,700 active | AID 1508611;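 active means mean percent activation in the counterscreen above 29.09%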;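 further: counterscreen on off-target GPR119 to flag nonselective hits from the GPR151 activator screen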
# Target sequence (Q8TDV5 whole entry, looked up): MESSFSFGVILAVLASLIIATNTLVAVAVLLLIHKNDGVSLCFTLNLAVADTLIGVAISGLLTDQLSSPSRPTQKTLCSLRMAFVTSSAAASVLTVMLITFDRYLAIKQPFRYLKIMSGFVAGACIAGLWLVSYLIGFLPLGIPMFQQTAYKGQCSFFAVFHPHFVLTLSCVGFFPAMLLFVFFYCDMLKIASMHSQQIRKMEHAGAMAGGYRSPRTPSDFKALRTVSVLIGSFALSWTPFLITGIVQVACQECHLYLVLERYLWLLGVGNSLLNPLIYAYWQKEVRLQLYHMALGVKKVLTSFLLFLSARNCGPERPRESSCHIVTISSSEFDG
# The depositor's hits bear a star; / = no result shown; ! = not active in a repeat.
SMILES,TEAD-YAP block,MITF primary,GPR151 activ,FBW7 act,GPR151 confirm,GPR119 counter
COc1ccc(Cl)cc1NC(=O)c1cc(S(=O)(=O)N2CCCCCC2)ccc1F,1.5,-6.1,5.7*,0.1,-0.3,-9.3
C/C=C/C=C/C(=O)Nc1ccc2nc(SC)sc2c1,-49.0,-9.3,1.5,-0.2,/,/
O=C(O)CN(CCN(CC(=O)O)CC(=O)O)CC(=O)O,1.1,18.1,-1.0,0.0,/,/
O=C(Cn1c(=O)oc2cc(S(=O)(=O)N3CCc4ccccc43)ccc21)NC1CCCC1,9.0,-6.6,7.5*,0.1,0.7,-5.8
CC(C)CNc1nnnc2c1cnn2-c1ccccc1,-38.9,-2.9,9.6*,0.0,0.7,3.5
CCC(=O)NCCSc1ncc(-c2ccccc2)[nH]1,-13.8,5.4,5.2*,0.3,-0.8,-2.4
CCOC(=O)C1=C(C)N(C)C(SC)=NC1c1ccco1 (stereo not given),-2.4,8.6,6.4*,0.1,1.2,5.4
CN=C1NC(=O)C(CC(=O)Nc2ccc(Cl)cc2)S1 (stereo not given),11.7,5.3,-0.7,0.6,/,/
CCOc1ccc(NC(=O)c2sc3ncn(CC(=O)N4CC(C)CC(C)C4)c(=O)c3c2C)cc1 (stereo not given),19.9,2.0,6.3*,-0.1,-0.5,-0.4
Cc1cc2nc3c(=O)n(C4CCCCCC4)c(=O)[nH]c3nc2cc1N,-20.4,5.4,5.1*,0.6,2.4,8.1
CCOc1cc(/C=N/Nc2nnc3c(n2)[nH]c2ccc(C)cc23)ccc1O,3.4,-7.5,-0.1,0.1,/,/
Cn1nnnc1SCc1nnc(-c2cccs2)o1,-20.6,2.3,7.6*,0.1,0.7,14.1
Cc1ccc(C(=O)Nc2cc(-c3nn4c(C)nnc4s3)ccc2C)cc1C,-17.6,-2.0,0.2,0.0,/,/
O=C(NCc1cccc(Cl)c1)C1CCN(Cc2cccnc2)CC1,5.2,5.2,0.4,-0.1,/,/
O=C(O)CCNC(=O)c1cncc(O)c1,9.0,1.5,3.0,0.0,/,/
CC(=O)CCN1C(=O)C(=O)c2cc(Br)ccc21,16.2,6.7,0.0,-0.5,/,/
COc1cccc(CNC(=O)C2CCCc3sc(NC(=O)c4ccccc4)nc32)c1 (stereo not given),-4.3,8.5,5.2*,0.1,-0.2,4.7
Nc1c(C(=O)NCCc2ccc(S(N)(=O)=O)cc2)sc2nc3c(cc12)CCCC3,-40.3,8.8,-0.8,0.1,/,/
CCOc1ccc(N2CC(C(=O)Nc3ccc(Br)cc3CC)CC2=O)cc1 (stereo not given),-0.1,3.9,4.9*,0.0,0.1,9.1
O=C(/C=C\c1ccc(-c2cccc([N+](=O)[O-])c2)o1)Nc1cccc(C(F)(F)F)c1,0.9,-4.4,0.8,0.0,/,/
COc1cc([N+](=O)[O-])c(N2CCOCC2)c([N+](=O)[O-])c1OC,-3.6,-4.4,5.4*,-0.1,-0.3,0.2
Cc1cc(NC(=O)CCN2CCN(C/C=C/c3ccccc3)CC2)ccc1Br,15.0,3.3,1.0,0.0,/,/
CC1CCN(CCCNC(=O)CNC(=O)Cn2cnc3sc4c(c3c2=O)CCCC4)CC1,-0.3,1.4,-1.2,-0.2,/,/
CCOC(=O)c1ccc(N=C2SC(C(=O)Nc3cccc(C)c3)CC(=O)N2C)cc1 (stereo not given),-7.0,-0.6,0.5,-0.2,/,/
CCOc1ccc(S(=O)(=O)N2CCN(C)CC2)cc1-c1nc2c(C(C)(C)C)nn(C)c2c(=O)[nH]1,3.7,-6.1,5.1*,-0.1,0.2,9.3
SMILES,TEAD-YAP block,MITF primary,GPR151 activ,FBW7 act,GPR151 confirm,GPR119 counter
CC(=O)N1CCc2c(sc(NC(=O)C3COc4ccccc4O3)c2C#N)C1 (stereo not given),24.2,6.5,-0.1,0.0,/,/
Cc1cccc(C)c1NC(=O)CCC(=O)O,2.2,5.3,20.0*,-0.1,-0.2,-9.9
O=C(NCCO)C1CCCN(c2cccc3c2C(=O)N(C2CCCCCCC2)C3=O)C1 (stereo not given),-0.7,-2.2,5.8*,0.3,0.1,8.0
CCOc1cc(CNCCO)ccc1OCc1ccccc1,-13.5,-15.5,-1.1,-0.1,/,/
CCN(CC)c1ccc(/C=C(\C#N)c2nc3ccccc3[nH]2)c(OCc2ccc(Cl)cc2Cl)c1,-4.3,5.1,-1.2,0.0,/,/
Cc1ccc(/C=C2/SC(=S)N(CCC(=O)O)C2=O)o1,0.7,38.5,-0.1,-0.1,/,/
O=C(CCCC(=O)Nc1ccc(Cl)cc1)Nc1ccc(Cl)cc1,4.8,-1.1,14.3*,-0.1,0.0,-6.4
Cc1cc(NCCO)n2c(nc3ccccc32)c1C#N,-4.2,-6.1,0.5,-0.1,/,/
O=C(NCC1CCCN1S(=O)(=O)c1ccccc1)C(=O)NC1CCCCC1 (stereo not given),-6.7,-9.1,21.5*,0.0,0.2,-7.0
CN(C)c1ccc(C(=O)/C=C/c2ccccc2)cc1,-60.5,23.9,-3.2,0.4,/,/
O=C(CN1CCCCC1)Nc1cc(C(F)(F)F)ccc1Cl,3.8,0.7,7.0*,-0.1,0.2,1.5
CC1=NC2(CCN(C(=O)NC(C)C)CC2)N=C1c1ccccc1,-4.7,10.9,9.1*,0.4,-0.2,-5.8
O=C(OCN1C(=O)c2ccccc2C1=O)C1CCCCC1,4.7,10.1,6.1*,0.1,-1.2,-6.5
O=C(CCN1C(=O)C2CCCCC2C1=O)NNc1c(F)c(F)cc(F)c1F (stereo not given),5.8,-10.3,5.4*,-0.1,-0.2,1.1
Cc1c(C(=O)N2CCCCCC2)sc2ncn(Cc3ccccc3Cl)c(=O)c12,1.2,-4.4,8.5*,-0.1,-0.4,5.5
COc1cc(Nc2cc(N3CCN(c4ccccn4)CC3)ncn2)cc(OC)c1OC,-13.4,-9.1,-0.9,0.4,/,/
CC1CCN(Cc2ccc(-c3nnn(CC(=O)Nc4ccccc4F)n3)cc2)CC1,11.7,10.5,-0.7,-0.1,/,/
CCOC(=O)c1c(C2COc3ccccc3O2)csc1NC(=O)c1ccc(OC)c(OC)c1 (stereo not given),7.3,-13.1,-0.4,-0.1,/,/
CCn1c(=O)c2ccccc2n2c(SCC(=O)NC3CCCCC3)nnc12,-1.5,-5.1,-0.4,0.2,/,/
O=[N+]([O-])c1ccc(CSC2=NCCN2S(=O)(=O)c2ccc([N+](=O)[O-])cc2)cc1,3.9,3.5,1.7,-0.1,/,/

# Bioassay records: PubChem BioAssay, The Scripps Research Institute Molecular Screening Center
